# Data published in ChEMBL document CHEMBL2218924, “A broad activity screen in support of a chemogenomic map for kinase signalling research and drug discovery” (Biochem J, 2013).
# Legend:
# [1] = target: Serine/threonine-protein kinase PAK 4 (Homo sapiens) (UniProt O96013); conditions: at 1 µM
# [2] = target: Serine/threonine-protein kinase PAK 4 (Homo sapiens) (UniProt O96013); conditions: at 10 µM
# [3] = target: Serine/threonine-protein kinase PAK 5 (Homo sapiens) (UniProt Q9P286); conditions: at 1 µM
# [4] = target: Serine/threonine-protein kinase PAK 5 (Homo sapiens) (UniProt Q9P286); conditions: at 10 µM
# [5] = target: Serine/threonine-protein kinase PAK 6 (Homo sapiens) (UniProt Q9NQU5); conditions: at 1 µM
# [6] = target: Serine/threonine-protein kinase PAK 6 (Homo sapiens) (UniProt Q9NQU5); conditions: at 10 µM
# [7] = target: PAS domain-containing serine/threonine-protein kinase (Homo sapiens) (UniProt Q96RG2); conditions: at 10 µM
# [8] = target: Activated CDC42 kinase 1 (Homo sapiens) (UniProt Q07912); conditions: at 1 µM
# [9] = target: Activated CDC42 kinase 1 (Homo sapiens) (UniProt Q07912); conditions: at 10 µM
# [10] = target: ALK tyrosine kinase receptor (Homo sapiens) (UniProt Q9UM73); conditions: at 1 µM
# [11] = target: ALK tyrosine kinase receptor (Homo sapiens) (UniProt Q9UM73); conditions: at 10 µM
# [12] = target: T1, AMP-activated protein kinase (AMPK) alpha-1/beta-1/gamma-1 (Homo sapiens) (UniProt P54619+Q9Y478+Q13131); conditions: at 1 µM
# [13] = target: T1, AMP-activated protein kinase (AMPK) alpha-1/beta-1/gamma-1 (Homo sapiens); conditions: at 10 µM
# [14] = target: T2, AMP-activated protein kinase, AMPK (Homo sapiens) (UniProt P54646+O43741+P54619+Q9UGJ0+Q9Y478+Q13131+Q9UGI9); conditions: at 10 µM
# [15] = target: T3, NUAK family SNF1-like kinase 1 (Homo sapiens) (UniProt O60285); conditions: at 1 µM
# T3 sequence (whole entry): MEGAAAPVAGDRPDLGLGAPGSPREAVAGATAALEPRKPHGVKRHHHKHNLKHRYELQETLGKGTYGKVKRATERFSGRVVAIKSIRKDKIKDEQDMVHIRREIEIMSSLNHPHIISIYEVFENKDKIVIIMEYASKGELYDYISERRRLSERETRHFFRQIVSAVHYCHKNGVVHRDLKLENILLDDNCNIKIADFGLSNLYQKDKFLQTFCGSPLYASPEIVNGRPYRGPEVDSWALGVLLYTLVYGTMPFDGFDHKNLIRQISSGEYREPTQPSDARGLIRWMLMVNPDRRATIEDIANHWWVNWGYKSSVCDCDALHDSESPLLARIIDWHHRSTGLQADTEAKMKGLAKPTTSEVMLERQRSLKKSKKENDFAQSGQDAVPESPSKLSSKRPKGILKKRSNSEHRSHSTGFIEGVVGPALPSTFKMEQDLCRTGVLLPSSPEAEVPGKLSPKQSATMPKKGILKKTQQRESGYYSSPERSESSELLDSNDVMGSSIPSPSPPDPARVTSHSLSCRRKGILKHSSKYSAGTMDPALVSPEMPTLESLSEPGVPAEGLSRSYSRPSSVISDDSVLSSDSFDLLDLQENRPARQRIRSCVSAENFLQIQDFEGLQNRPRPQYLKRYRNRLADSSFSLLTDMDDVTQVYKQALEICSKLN
# [16] = target: T3, NUAK family SNF1-like kinase 1 (Homo sapiens); conditions: at 10 µM
# [17] = target: T4, Activin receptor type-1B (Homo sapiens) (UniProt P36896); conditions: at 1 µM
# T4 sequence (whole entry): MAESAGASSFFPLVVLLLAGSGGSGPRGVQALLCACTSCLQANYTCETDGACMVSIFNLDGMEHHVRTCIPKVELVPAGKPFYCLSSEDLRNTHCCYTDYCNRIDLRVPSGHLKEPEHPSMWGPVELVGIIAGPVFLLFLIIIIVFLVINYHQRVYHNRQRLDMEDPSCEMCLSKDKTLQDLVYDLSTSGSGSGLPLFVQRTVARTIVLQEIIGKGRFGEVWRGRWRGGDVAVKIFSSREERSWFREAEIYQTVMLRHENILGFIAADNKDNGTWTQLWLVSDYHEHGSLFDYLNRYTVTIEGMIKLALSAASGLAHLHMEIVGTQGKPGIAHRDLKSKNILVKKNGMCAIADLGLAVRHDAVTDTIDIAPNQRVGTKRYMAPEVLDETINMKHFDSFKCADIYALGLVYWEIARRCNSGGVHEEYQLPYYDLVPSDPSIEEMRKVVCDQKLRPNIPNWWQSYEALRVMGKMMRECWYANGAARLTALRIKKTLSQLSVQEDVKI
# [18] = target: T4, Activin receptor type-1B (Homo sapiens); conditions: at 10 µM
# [19] = target: T2, AMP-activated protein kinase, AMPK (Homo sapiens); conditions: at 1 µM
# [20] = target: T5, Mitogen-activated protein kinase kinase kinase 5 (Homo sapiens) (UniProt Q99683); conditions: at 1 µM
# T5 sequence (whole entry): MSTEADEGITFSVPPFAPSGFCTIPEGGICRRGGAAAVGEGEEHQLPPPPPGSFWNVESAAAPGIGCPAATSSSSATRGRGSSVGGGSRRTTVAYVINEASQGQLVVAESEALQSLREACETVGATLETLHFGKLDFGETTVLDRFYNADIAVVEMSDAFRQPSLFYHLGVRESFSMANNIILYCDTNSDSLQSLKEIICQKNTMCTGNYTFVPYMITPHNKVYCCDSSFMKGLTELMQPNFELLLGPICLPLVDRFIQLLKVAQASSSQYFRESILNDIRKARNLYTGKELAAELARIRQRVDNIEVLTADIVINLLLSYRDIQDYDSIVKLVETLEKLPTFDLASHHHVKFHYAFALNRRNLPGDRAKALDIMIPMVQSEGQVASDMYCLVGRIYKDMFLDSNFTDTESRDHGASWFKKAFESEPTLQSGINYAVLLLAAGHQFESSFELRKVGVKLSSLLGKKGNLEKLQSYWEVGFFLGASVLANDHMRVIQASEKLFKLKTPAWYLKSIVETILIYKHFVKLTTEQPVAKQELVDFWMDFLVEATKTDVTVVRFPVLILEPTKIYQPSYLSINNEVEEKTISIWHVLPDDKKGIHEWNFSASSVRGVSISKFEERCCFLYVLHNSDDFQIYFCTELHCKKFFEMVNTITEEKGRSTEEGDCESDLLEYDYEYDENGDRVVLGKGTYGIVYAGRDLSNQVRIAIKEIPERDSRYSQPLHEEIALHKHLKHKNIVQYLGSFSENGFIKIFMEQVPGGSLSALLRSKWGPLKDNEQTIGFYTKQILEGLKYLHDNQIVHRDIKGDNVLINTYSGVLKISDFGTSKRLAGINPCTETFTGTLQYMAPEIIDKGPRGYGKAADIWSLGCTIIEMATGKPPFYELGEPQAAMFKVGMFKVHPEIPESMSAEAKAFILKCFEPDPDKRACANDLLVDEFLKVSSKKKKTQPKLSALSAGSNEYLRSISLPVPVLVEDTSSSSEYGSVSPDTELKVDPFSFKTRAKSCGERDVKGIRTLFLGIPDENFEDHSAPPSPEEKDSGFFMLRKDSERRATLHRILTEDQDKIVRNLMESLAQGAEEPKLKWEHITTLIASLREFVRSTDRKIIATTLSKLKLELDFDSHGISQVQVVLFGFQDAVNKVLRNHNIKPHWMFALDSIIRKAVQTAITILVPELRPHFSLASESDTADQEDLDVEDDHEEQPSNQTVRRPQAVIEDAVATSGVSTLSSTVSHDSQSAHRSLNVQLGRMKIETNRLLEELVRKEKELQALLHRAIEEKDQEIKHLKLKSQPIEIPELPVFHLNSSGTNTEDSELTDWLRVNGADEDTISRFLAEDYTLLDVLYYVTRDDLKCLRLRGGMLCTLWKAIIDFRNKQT
# T1 sequence (P54619 whole entry): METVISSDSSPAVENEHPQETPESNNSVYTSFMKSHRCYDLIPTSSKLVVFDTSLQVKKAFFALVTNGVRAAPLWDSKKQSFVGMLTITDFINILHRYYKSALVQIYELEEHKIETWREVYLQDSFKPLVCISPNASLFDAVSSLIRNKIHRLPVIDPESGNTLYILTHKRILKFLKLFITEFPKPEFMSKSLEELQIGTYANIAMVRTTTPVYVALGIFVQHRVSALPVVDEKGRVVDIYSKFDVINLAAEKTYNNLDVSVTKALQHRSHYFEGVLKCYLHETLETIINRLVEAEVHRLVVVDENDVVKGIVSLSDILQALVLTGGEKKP
# T1 sequence (Q13131 whole entry partner): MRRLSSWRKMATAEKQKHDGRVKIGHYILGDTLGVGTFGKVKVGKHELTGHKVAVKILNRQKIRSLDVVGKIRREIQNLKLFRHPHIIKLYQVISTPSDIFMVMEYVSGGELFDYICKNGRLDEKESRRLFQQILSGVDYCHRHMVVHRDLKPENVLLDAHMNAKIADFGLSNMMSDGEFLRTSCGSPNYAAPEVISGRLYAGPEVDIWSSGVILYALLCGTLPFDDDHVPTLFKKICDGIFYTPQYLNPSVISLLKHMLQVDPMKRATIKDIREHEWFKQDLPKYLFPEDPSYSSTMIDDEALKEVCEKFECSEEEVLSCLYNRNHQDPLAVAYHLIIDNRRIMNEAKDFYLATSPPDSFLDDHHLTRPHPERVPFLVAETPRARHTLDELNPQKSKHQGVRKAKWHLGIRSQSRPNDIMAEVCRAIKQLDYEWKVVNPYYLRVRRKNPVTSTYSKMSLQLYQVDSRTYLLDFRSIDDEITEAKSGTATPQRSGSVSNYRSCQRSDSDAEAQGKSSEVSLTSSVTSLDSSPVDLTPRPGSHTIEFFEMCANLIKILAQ
# T1 sequence (Q9Y478 2-270 partner limits assumed): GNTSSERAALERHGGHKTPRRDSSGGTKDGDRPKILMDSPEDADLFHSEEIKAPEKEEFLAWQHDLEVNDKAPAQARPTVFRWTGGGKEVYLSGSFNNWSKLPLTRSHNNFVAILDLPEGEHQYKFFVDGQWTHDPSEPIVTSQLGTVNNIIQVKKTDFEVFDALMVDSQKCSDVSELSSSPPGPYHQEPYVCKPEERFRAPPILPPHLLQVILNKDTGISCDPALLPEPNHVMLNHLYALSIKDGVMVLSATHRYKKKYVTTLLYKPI
# Chain of Activated CDC42 kinase 1 (Homo sapiens) (Q07912 whole entry, looked up): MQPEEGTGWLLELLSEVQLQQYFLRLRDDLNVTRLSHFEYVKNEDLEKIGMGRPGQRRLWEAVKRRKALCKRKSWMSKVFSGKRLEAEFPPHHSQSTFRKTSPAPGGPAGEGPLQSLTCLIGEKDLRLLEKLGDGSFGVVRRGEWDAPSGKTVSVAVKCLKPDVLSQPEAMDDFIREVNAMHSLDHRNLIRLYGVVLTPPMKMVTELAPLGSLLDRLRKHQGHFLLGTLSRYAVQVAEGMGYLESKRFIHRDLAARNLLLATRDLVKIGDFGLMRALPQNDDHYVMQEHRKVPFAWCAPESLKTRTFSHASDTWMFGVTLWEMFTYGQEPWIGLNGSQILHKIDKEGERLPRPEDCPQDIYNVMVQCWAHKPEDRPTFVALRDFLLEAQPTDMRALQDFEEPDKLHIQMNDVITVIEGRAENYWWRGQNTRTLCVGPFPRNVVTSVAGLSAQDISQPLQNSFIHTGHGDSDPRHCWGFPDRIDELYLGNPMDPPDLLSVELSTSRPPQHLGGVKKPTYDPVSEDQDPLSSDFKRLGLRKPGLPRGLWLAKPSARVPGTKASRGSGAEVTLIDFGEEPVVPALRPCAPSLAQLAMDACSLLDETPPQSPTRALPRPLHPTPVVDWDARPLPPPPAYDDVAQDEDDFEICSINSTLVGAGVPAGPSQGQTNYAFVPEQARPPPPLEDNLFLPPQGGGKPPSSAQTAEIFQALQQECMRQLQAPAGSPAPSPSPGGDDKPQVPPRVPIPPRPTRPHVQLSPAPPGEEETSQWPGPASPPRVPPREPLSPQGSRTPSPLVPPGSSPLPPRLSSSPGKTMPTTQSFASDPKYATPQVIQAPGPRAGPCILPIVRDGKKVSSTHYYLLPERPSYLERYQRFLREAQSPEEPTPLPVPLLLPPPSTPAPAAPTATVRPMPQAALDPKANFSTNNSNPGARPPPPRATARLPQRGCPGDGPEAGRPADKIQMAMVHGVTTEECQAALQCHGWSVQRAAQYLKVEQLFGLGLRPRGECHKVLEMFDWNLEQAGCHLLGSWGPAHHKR
# Chain of Serine/threonine-protein kinase PAK 6 (Homo sapiens) (Q9NQU5 whole entry, looked up, the tested form may be a part): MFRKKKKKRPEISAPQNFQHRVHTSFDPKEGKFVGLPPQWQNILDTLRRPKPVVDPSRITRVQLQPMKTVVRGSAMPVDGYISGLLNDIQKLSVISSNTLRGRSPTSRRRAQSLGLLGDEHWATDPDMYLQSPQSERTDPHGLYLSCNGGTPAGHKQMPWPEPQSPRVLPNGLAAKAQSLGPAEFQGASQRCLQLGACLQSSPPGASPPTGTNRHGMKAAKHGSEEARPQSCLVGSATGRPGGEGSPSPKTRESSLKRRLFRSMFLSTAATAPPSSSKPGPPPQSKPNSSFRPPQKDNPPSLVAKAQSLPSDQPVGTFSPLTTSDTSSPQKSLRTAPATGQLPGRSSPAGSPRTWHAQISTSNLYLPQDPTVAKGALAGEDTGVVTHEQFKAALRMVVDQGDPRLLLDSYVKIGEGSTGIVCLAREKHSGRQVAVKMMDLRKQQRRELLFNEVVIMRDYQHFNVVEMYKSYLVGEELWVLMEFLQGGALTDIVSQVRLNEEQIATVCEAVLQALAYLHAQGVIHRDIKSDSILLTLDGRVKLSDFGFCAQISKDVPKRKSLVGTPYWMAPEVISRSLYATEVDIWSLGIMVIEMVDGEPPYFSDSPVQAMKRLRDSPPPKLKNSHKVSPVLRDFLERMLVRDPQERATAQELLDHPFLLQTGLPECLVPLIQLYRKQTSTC
# Chain of PAS domain-containing serine/threonine-protein kinase (Homo sapiens) (Q96RG2 whole entry, the tested form may be a part): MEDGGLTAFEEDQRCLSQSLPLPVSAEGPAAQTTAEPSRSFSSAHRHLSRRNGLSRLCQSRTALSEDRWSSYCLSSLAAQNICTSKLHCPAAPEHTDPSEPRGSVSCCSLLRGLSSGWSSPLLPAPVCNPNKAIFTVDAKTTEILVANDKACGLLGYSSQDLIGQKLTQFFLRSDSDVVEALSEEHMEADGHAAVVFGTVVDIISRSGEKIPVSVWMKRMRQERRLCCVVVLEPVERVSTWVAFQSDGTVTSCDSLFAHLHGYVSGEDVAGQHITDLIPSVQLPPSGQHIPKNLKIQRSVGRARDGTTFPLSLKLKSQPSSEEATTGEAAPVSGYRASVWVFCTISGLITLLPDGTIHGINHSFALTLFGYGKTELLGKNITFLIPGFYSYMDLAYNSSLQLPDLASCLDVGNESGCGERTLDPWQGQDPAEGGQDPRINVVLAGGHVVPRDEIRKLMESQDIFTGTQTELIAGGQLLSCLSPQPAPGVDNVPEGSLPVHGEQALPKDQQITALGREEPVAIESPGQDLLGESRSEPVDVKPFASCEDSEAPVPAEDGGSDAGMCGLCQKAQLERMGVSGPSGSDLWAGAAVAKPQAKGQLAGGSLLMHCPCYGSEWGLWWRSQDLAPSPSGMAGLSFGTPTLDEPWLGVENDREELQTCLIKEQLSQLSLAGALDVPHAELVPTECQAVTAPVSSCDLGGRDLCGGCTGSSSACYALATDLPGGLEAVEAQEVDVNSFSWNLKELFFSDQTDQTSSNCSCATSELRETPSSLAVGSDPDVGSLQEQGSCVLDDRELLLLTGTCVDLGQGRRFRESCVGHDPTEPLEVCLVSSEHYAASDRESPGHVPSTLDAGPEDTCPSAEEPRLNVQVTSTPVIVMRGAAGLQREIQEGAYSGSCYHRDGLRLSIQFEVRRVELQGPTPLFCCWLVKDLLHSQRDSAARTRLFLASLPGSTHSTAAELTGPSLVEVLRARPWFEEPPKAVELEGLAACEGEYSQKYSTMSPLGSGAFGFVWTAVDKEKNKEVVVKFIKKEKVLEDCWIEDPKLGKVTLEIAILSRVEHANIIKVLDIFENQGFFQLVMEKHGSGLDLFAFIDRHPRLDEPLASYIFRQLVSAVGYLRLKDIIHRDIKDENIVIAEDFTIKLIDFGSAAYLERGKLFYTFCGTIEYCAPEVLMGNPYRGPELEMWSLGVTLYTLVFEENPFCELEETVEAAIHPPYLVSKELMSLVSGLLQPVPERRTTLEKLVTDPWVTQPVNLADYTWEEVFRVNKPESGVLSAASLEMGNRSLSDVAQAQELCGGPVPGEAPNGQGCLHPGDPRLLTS
# Chain of Serine/threonine-protein kinase PAK 5 (Homo sapiens) (Q9P286 whole entry, looked up): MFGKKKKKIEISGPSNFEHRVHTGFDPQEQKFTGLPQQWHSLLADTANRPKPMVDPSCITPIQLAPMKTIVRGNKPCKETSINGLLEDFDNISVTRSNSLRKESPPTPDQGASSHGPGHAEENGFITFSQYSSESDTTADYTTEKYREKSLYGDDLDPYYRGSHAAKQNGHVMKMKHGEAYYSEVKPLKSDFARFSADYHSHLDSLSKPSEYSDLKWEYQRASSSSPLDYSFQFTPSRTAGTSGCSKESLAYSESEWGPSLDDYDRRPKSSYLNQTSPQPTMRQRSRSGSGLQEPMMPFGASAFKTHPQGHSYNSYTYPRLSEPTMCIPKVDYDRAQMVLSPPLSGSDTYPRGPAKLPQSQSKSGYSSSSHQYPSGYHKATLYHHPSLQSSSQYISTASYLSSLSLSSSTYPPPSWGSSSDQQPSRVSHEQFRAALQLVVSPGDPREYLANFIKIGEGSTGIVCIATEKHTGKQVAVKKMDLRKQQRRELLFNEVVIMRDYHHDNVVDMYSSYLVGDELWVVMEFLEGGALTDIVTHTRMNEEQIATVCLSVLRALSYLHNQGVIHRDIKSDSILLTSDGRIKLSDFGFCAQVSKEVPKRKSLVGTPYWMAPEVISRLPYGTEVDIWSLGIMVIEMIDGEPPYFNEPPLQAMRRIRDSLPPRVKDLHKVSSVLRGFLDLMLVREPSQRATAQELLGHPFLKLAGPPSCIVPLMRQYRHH
Compound,residual activity [1] [%],residual activity [2] [%],residual activity [3] [%],residual activity [4] [%],residual activity [5] [%],residual activity [6] [%],residual activity [7] [%],residual activity [8] [%],residual activity [9] [%],residual activity [10] [%],residual activity [11] [%],residual activity [12] [%],residual activity [13] [%],residual activity [14] [%],residual activity [15] [%],residual activity [16] [%],residual activity [17] [%],residual activity [18] [%],residual activity [19] [%],residual activity [20] [%]
COc1ccc(Cl)cc1NC(=O)Nc1cc(C)nc2ccccc12,96,88,80,100,91,88,43,90,80,77,58,88,78,91,94,92,–,–,–,–
c1ccc(-c2cnc(Nc3ccc(OCCN4CCCC4)cc3)s2)cc1,105,76,–,–,–,–,62,68,16,–,–,–,–,28,74,27,131,115,81,–
O=c1cc(N2CCNCC2)oc2c(-c3ccccc3)cccc12,102,85,104,95,89,82,51,88,69,69,49,95,75,71,91,82,–,–,–,90
CC(C)N(CCC(=O)c1ccc2ccccc2c1)Cc1ccccc1,88,79,–,–,–,–,–,68,63,74,–,–,–,–,–,–,–,–,–,–
O=C(Nc1ccc(Cl)cc1)c1ccccc1NCc1ccncc1,100,99,117,128,–,–,–,–,76,–,–,–,78,72,–,–,130,72,–,–
O=C(NC(NC(=S)Nc1ccc(F)c([N+](=O)[O-])c1)C(Cl)(Cl)Cl)C(c1ccccc1)c1ccccc1 (stereo unspecified),100,97,–,66,–,61,75,100,78,81,97,90,71,77,–,86,94,103,89,–
O=C1Cc2c([nH]c3ccc([N+](=O)[O-])cc23)-c2ccccc2N1,22,21,24,25,61,41,–,44,24,–,–,48,40,36,10,9,–,–,18,106
O=C(CCCc1ccc(-c2ccccc2F)cc1)Nc1ccc(O)cc1,103,91,104,95,96,103,108,89,75,88,44,106,89,99,96,78,111,94,106,99
Nc1ncnc2c1c(-c1ccc(Oc3ccccc3)cc1)cn2C1CCCC1,89,64,76,44,91,63,43,4,1,76,27,99,61,63,83,67,125,–,94,90
CCOC(=O)c1c(C)[nH]c(/C=C2\C(=O)Nc3ccccc32)c1C,90,94,–,–,91,99,93,73,64,80,118,80,65,74,88,85,120,83,85,–
Cn1c2ccccc2c2c3c(c4c5ccccc5n(CCC#N)c4c21)CNC3=O,3,2,12,14,4,2,49,3,0,0,4,22,22,16,10,6,108,64,19,17
Nc1n[nH]c2nc3ccccc3nc12,94,85,90,70,84,84,–,68,40,67,51,86,83,86,87,40,–,–,88,–
COc1cc2nccc(Oc3ccc(NC(=S)NC(=O)c4ccccc4C)cc3)c2cc1OC,88,90,83,67,95,64,–,24,8,79,47,88,70,–,81,74,126,96,–,88
CCCC(=O)Oc1ccc2[nH]c(C(=O)c3cc4ccccc4[nH]3)cc2c1,94,84,100,–,108,75,84,72,65,78,99,85,81,96,98,84,132,98,91,–
CC(C)(C)n1nc(Cc2cccc3ccccc23)c2c(N)ncnc21,88,61,88,77,98,79,71,6,2,89,49,103,72,74,105,92,129,60,89,111
